# Source: PubChem BioAssay (EPA / NIEHS)
# Calls of active or inactive are those of the source. Rule for the calls: active = hit-call score of the fitted dose curve at least 0.9, where 1 is the maximum; inactive = score below 0.9.
# Assay: ATG_M_19_CIS: Attagene CIS-FACTORIAL HepG2 Assay for M19 Transcription Factor (Internal Marker) (AID 2282939)
# Conditions: HepG2 Attagene CIS-FACTORIAL M19 internal marker reporter; actives raise or lower the signal
# Procedure: ATG_CIS is a cell-based, multiplexed-readout assay that uses HepG2, a human liver cell line, with measurements taken at 24 hours after chemical dosing in a 24-well plate.ATG_M_19_CIS is one of 52 assay component(s) measured or calculated from the ATG_CIS assay. It is designed to make measurements of mRNA induction, a form of inducible reporter, as detected with fluorescence intensity signals by Reverse transcription polymerase chain reaction (RT-PCR) and Capillary electrophoresis technology.Data from the assay component ATG_M_19_CIS was analyzed into 1 assay endpoint. This assay endpoint, ATG_M_19_CIS, was analyzed with bidirectional fitting relative to DMSO as the negative control and baseline of activity. Using a type of inducible reporter, measures of mRNA for gain or loss-of-signal activity can be used to understand the background control at the transcription factor-level as they relate to the gene . Furthermore, this assay endpoint can be referred to as a secondary readout, because this assay has produced multiple assay endpoints where this one serves a background control function. To generalize the intended target to other relatable targets, this assay endpoint is annotated to the background measurement intended target family, where the subfamily is internal marker.
# Human liver HepG2 cells are transiently transfected with multiple reporter transcription units (MRTUs) in 6-well plates using FuGene 6 reagent (Roche; 3 ml FuGene/1 mg DNA). The MRTU constructs are regulated by a cis-regulating element (promoter). […] A major difference between the CIS and TRANS system is that in CIS activities of endogenous TFs are measured, whereas the TRANS assay evaluates changes in activities of exogenous, chimeric NR-Gal4 proteins. […] At the end of 24 hour incubation, total RNA was isolated using TriZol reagent (Invitrogen). The isolated RNA is then reverse-transcribed using oligo(dT) primer and Mo-MLV reverse transcriptase (Invitrogen) with DNAse I (Ambion) treatment for 30 min. The one-tenth of the produced cDNA was amplified by PCR using Taq DNA polymerase (Invitrogen) and two reporter sequence-specific primers. The PCR products were fluorescently labeled by primer extension with 6-arboxyfluorescein (6-FAM) 5'-labeled reporter sequence-specific primer (2 min at 95 C, 20 s at 68 C and 10 min at 72 C) and these products were digested with 5U of HpaI (New England Biolabs) for 2h at 37 C. The fragments were purified using Qiaquick PCR columns (Qiagen), analyzed on an ABI 3130xL genetic analyzer (Applied Biosystems) with peak positions identified by using a set of X-rhodamine (ROX)-labeled MapMarker1000 molecular weight standards (BioVentures). The raw capillary electrophoresis data was processed using Attagraph software (Attagene).
SMILES,outcome,AC50
CCOC(=O)c1ccc(C2CCC(NC[C@H](O)COc3ccc(O)c(NS(C)(=O)=O)c3)CC2)cc1 (stereo not given in full),inactive,
Cc1ccc(O)cc1,inactive,
COc1cccc(-c2ccc(/C=C\CN3CCCCCC3)cc2Cl)c1,inactive,
CNCc1ccc(NC(=O)c2c[nH]c3c2C(=O)CCC3)cc1,inactive,
C=CC(=C)CCC=C(C)C,inactive,
CCCCC(CC)COC(=O)c1ccc(C(=O)OCC(CC)CCCC)cc1 (stereo not given),inactive,
CCCC(=O)OCC,inactive,
CCC(C)(C)C(=O)O[C@H]1C[C@@H](C)C=C2C=C[C@H](C)[C@H](CC[C@@H]3C[C@@H](O)CC(=O)O3)[C@H]21,inactive,
O=c1[nH]c2ccc(S(=O)CCN3CCC(Cc4ccc(F)cc4)CC3)cc2o1 (stereo not given),inactive,
CC(C)CCO,inactive,
CN(C)c1ccc(Cc2ccc(N(C)C)cc2)cc1,inactive,
CC(O)CN(CCN(CC(C)O)CC(C)O)CC(C)O (stereo not given),inactive,
Cn1c(=O)c2c(ncn2C)n(C)c1=O,inactive,
COCCOc1cc2cc(C(=O)NC3CCN(C(C)C)CC3)n(CC(=O)Nc3ccc(Cl)cn3)c2cn1,inactive,
Cc1ccc(N)cc1O,inactive,
O=C(NS(=O)(=O)/C=C/c1ccccc1)c1ccc(F)cc1Cl,inactive,
CC1=CC(=O)CC(C)(C)C1,inactive,
Fc1ccccc1[C@@H](F)COC1CCC(Nc2ncnc3[nH]ncc23)CC1 (stereo not given in full),inactive,
C1N2CN3CN1CN(C2)C3,inactive,
CC(C)=CCC/C(C)=C/CO,inactive,

SMILES,outcome,AC50
NC(=O)NO,inactive,
COC(=O)c1ccccc1O,inactive,
O=C(O)CCN(C1(C(=O)NO)CCCC1)S(=O)(=O)c1ccc(Oc2ccc(F)cc2)cc1,inactive,
Nc1nc2ncc(CNc3ccc(C(=O)N[C@@H](CCC(=O)O)C(=O)O)cc3)nc2c(=O)[nH]1,inactive,
Oc1ccc2c(c1)-c1ccccc1C2,inactive,
Nc1cccc(N)c1,inactive,
CN(C)c1ccc(N=NS(=O)(=O)O)cc1,inactive,
CC1(C)C(=O)N(Br)C(=O)N1Br,inactive,
O=C(O)c1cc(N=Nc2ccc(S(=O)(=O)Nc3ccccn3)cc2)ccc1O,inactive,
CC/C(=C\C(=N/O)C(N)=O)C(C)[N+](=O)[O-] (stereo not given),inactive,
Cn1cnc([N+](=O)[O-])c1Sc1ncnc2nc[nH]c12,inactive,
CCCCCCCCCCCCCCCO,inactive,
CC[C@H]1CC[C@H](NCc2cc3c(cc2OC)[C@H]2C[C@H]2C(=O)N3C)[C@H](c2ccccc2)N1,inactive,
Cc1[nH]cnc1C[C@H]1CCc2c(C)c3ccccc3n2C1=O,inactive,
COCCOCCOCCOC,inactive,
O=C(CCCCCCCCc1cccnc1)N1CCC(C=C(c2ccccc2)c2ccccc2)CC1,,59.4 µM (active)
CCn1nc(Cc2ccccc2)cc1C1CCN(C[C@H]2C[C@H](N(C)[C@@H](C(=O)O)C(C)C)C[C@@H]2c2cccc(F)c2)CC1,inactive,
CCc1cc(SCc2sc(-c3ccc(C(F)(F)F)cc3)nc2CN2CCN(c3ccc(OC)cc3)CC2)ccc1OCC(=O)O,inactive,
On1ccccc1=S,inactive,
Cn1c(=O)cc(Oc2ccc(F)cc2F)c2cnc(NCC(C)(C)O)nc21,inactive,
